Assay outcomes from PubChem.
Tgondii IFNg: inhibitors of Toxoplasma gondii growth with IFN-gamma. activity change, negative = inhibition, % (no concentration beside the values). 69,000 compounds, 3.8% hits. Toxoplasma gondii growth in IFN-gamma-treated host cells; stronger effect = lower value; in the data active means activity change below about -70%, passing the limit was not always enough;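 further: host cells are HeLa cells infected with Toxoplasma gondii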
Starred values were filed as active, the others as inactive; i = inactive; ! = not confirmed by another sample. Only a selection was taken, and hits are over-represented in it overall.

SMILES	Tgondii IFNg
Cc1ccc(S(=O)(=O)Nc2ccc3c(c2)C(=O)N([C@@H](C)CO)C[C@H](C)[C@@H](CN(C)S(=O)(=O)c2cccs2)OCCCC[C@H](C)O3)cc1	-99.2*
COc1ccccc1CNC(=O)c1ccc(-c2nc(CN3CCN(c4ccccc4)CC3)c(C)o2)cc1	-108.9*
CSc1ccc(C(=O)C2CCCN(S(=O)(=O)c3ccccc3)C2)cc1 (centres undefined)	-29.6
Cc1nn(Cc2nc(-c3ccc(NC(=O)c4cc(F)ccc4F)cc3)oc2C)c(C)c1C	-52.2
NC(=S)NN=C1Cc2ccccc2C1	67.8
COc1ccccc1-c1nc(CN(c2ccccc2OC)S(=O)(=O)c2ccccc2C)c(C)o1	-55.4
Cc1ccc(CC(=O)Nc2ccc(-c3nc(Cn4cccn4)c(C)o3)cc2)cc1	-38.8
Cc1cc(C)n(CCC(=O)N2CCC3(CCN(C)CC3)C2)c(=O)n1	-2.9
CCCCN(C)C(=O)c1ccc(-c2nc(CN3CCN(c4ccccc4)CC3)c(C)o2)cc1	-32.4
COc1cccc(CNC(=O)c2c(O)c3cccnc3n(-c3ccccc3)c2=O)c1	-65.7
COc1ccc(N(Cc2nc(-c3cccc(Cl)c3)oc2C)S(=O)(=O)c2ccccc2)cc1	-52.4
Cc1ccc(C)c(-c2coc(-c3ccc(NC(=O)Nc4ccccc4)cc3)n2)c1	1.1
O=C(c1ccco1)N1CCC2(CC1)Cc1ccccc1CNC2=O	1.7
Cc1ccc(-c2nc3c(s2)CN(S(=O)(=O)c2ccc(Cl)cc2)CC3)cc1	23.3
CN(C)S(=O)(=O)N1CCO[C@@H]2CN(c3ncc(F)cn3)C[C@@H]21	-5.2
CCCc1cc(N2C[C@H]3C[C@H](O)[C@H](O)C[C@H]3C2)nc(C)n1	9.7
Cc1csc([C@H]2C[C@H]3CCN(Cc4cnn(C)c4)C[C@@H]3O2)n1	2.8
CCC(=O)Nc1ccc(-c2ccc(OC)nc2)c(C)n1	85.5
Cc1ccccc1S(=O)(=O)N1CCC2(CC(n3ccnc3)CO2)C1 (centres undefined)	4.8
CO[C@@H]1CO[C@@]2(CCCN(C(=O)c3ccc4ncccc4c3)C2)C1	0.9
O=C(Nc1cccnc1)N1CCC(Cc2cccc(Oc3ccc(C(F)(F)F)cn3)c2)CC1	-73.6*
CC(C)(O)C#Cc1cccc(C(=O)NCc2ccc3c(c2)OCCCO3)c1	-5.0
Cc1nc(N(C)C)nc2c1COCC21CCN(c2ncccn2)C1 (centres undefined)	2.2
CCC(=O)N(Cc1ccc(C)cc1)Cc1cc2cccc(C)c2n2nnnc12	33.8
Cc1ccsc1CN(C(=O)c1ccc(S(N)(=O)=O)cc1)C1CC1	-3.3
SMILES	Tgondii IFNg
C[C@@H]1CN([C@@H](C)CO)C(=O)c2c(c3ccccc3n2C)-c2ccccc2CO[C@@H]1CN(C)C	-18.1
COc1ccccc1N1CCN(C(=O)C2CCCCC2)CC1	6.7
COc1ccc(Br)cc1-c1nc(Cn2nnc(C(=O)Nc3ccccc3)c2C)c(C)o1	19.4
COc1ccc(OCC(=O)Nc2cc(C(F)(F)F)ccc2N2CCOCC2)cc1	-47.0
C[C@@H]1CN([C@@H](C)CO)C(=O)c2c(c3ccccc3n2C)-c2ccccc2CO[C@@H]1CN(C)S(=O)(=O)c1ccc([N+](=O)[O-])cc1	-50.0
CC(=O)Nc1ccc(-c2cn(Cc3ccc(Cl)cc3)nn2)cc1	10.0
CCn1c2c(ccc1=O)CC(NCc1cnn(C)c1)CC2 (centres undefined)	8.2
O=C1OC(=O)C2C3CCC(O3)C12 (centres undefined)	-74.6*
Cc1nc2nnc3ccc(C(=O)CCN4CCOCC4)cc3c2n1C(C)C	46.5
COc1cc2nccc(Oc3ccc(NC(=O)Nc4ccc(F)cc4F)c(F)c3)c2cc1OC	-75.0*
O=c1oc(-c2ccccc2)nc2c1C1(CCCC1)Cc1ccccc1-2	-50.2
Cc1ccc(NC(=O)Cn2c(=O)ccc3cc(S(=O)(=O)N4CCC(C)CC4)ccc32)cc1	-43.7
CCc1ccc(NS(=O)(=O)c2cc3c4c(c2)CCN4C(=O)CC3)cc1	-5.3
Clc1ccc(C(Cn2ccnc2)OCc2ccc(Sc3ccccc3)cc2)c(Cl)c1 (centres undefined)	-78.2*
COc1cccc2c1C(=O)c1c(O)c3c(c(O)c1C2=O)C[C@@](O)(C(=O)CO)C[C@@H]3O[C@H]1C[C@H](N)[C@H](O)[C@H](C)O1	-77.8*
CC(C)(C)CC(=O)NCCc1csc(-c2ccc(Cl)cc2)n1	-39.1
COc1ccc(-c2cc(N)nc3[nH]ccc23)cn1	-34.3
CC(C)c1ccc(S(=O)(=O)N2CCc3nc(-c4ccccc4)sc3C2)cc1	-98.1*
CCc1ccccc1NC(=O)c1nnn(Cc2nc(-c3ccccc3)oc2C)c1C	76.0
CCc1nnc(CNC(=O)c2ccccc2C2CCNC2)s1 (centres undefined)	2.6
CSc1ncnc2c1nnn2Cc1ccccc1Cl	-28.1
O=C(Cn1c(=O)cc(-c2nc(C3CC3)no2)c2ccccc21)NCCC1=CCCCC1	-84.2*
Cc1ccc(-c2nc(C(=O)Nc3ccc4c(c3)OCCO4)c3n2CCCCC3)cc1	-93.9*
Cc1ccc(NC(=O)NCC(c2cccnc2)c2cn(C)c3ccccc23)c(Cl)c1 (centres undefined)	i
Cc1ccc(S(=O)(=O)N2CCC3(CCCN(CC4CCOCC4)C3)C2)cc1 (centres undefined)	26.3
SMILES	Tgondii IFNg
O=C(COc1ccc(F)cc1)OCCN1CCOCC1	13.1
CC(C)N(Cc1ccccc1)C(=O)c1cc2cccnc2n(Cc2ccc(F)cc2)c1=O	-95.6*
CC(=O)c1sc(Nc2ccc(F)c(Cl)c2)nc1N	19.8
COc1cccc(CC(=O)Nc2ccc(-c3nc(Cn4nc(C)cc4C)c(C)o3)cc2)c1	-84.8*
O=C(c1cc2ccccc2[nH]1)N1CCC(c2[nH]ncc2Cc2ccccc2)CC1	-11.8
CCN1c2cc(C)ccc2-n2cccc2C12CCN(C(=O)c1ccccc1OC)CC2	-61.9
CCOc1cc(C(=O)Nc2ccc3c(c2)CCC(=O)N3)cc(OCC)c1OCC	8.9
CCn1c(CC2CCN(C(=O)c3[nH]c4ccccc4c3C)CC2)n[nH]c1=O	-46.8
Cc1onc(-c2ccccc2)c1NC(=O)Nc1ccc(-n2ccc(C(F)(F)F)n2)cc1	-13.3
N#Cc1ccc(-c2ccc([C@@H]3[C@@H]4CN(S(=O)(=O)Cc5ccccc5)C[C@H]3N4)cc2)cc1	-70.6*
COc1ccc2[nH]c(=O)c(CN(C(=O)c3ccco3)C(C)C)cc2c1	27.0
Clc1cncc(Cl)c1CN1CCCCC1c1ccccn1 (centres undefined)	-23.8
Cc1cc(C)c2cc(C#N)c(NCCCn3ccnc3)nc2c1	-100.7*
CN1CC(=O)N(c2cccc(F)c2)CC12CCN(Cc1nccs1)C2 (centres undefined)	-51.5
Cc1oc(-c2ccc(C(=O)NCc3cccc(F)c3)cc2)nc1CN1CCN(c2ccccc2)CC1	14.2
O=C(CCC1Nc2c3ccccc3nc(=S)n2C1=O)N1CCN(c2ccc(Cl)cc2)CC1 (centres undefined)	7.9
CCN(CC)c1ncnc2c1cnn2CC(=O)NCc1ccc(C)o1	41.8
Fc1ccc(C2CN(Cc3cccc(OCc4ccccn4)c3)CCO2)cc1 (centres undefined)	-16.1
COc1ccc(OC)c(CNC(=O)c2nc(Nc3ccc(C)cc3)c3ccccc3n2)c1	-41.2
N#Cc1cccc(-c2ccc(C3[C@@H]4CN(Cc5ccccc5)C[C@H]3N4)cc2)c1 (some centres undefined)	-21.1
COc1ccc(Nc2nc(-c3nnc(-c4ccc(Cl)cc4)o3)nc3ccccc23)cc1OC	180.5
Cc1nc(C)c(CC(=O)NCc2ccc(-c3[nH]ncc3C(=O)N3CCOCC3)cc2)s1	-11.2
CCc1ccc(C(=O)N2CCC[C@@]3(C(=O)N(C)C)CN(c4nnc(C)o4)C[C@H]3C2)cc1	2.6
O=C(OCC(O)CNC12CC3CC(CC(C3)C1)C2)C12CC3CC(CC(C3)C1)C2 (centres undefined)	-88.6*
CN1C(=O)c2cc(NC(=O)Cc3cccs3)ccc2OC[C@H]2O[C@H](CC(=O)NCc3ccc(-c4ccccc4)cc3)CC[C@@H]21	-84.9*
CCc1ccccc1NC(=O)N1CCc2nc(-c3cccc(OC)c3)sc2C1	30.0
